Measurements taken from PubChem BioAssay.

assay: differential killing of epithelial or mesenchymal cells, primary screen, imaging, PC-3E GFP, TEM4-18 mCherry, co-culture (AID 1345086); conditions: imaging cell counts, measured here: epithelial PC-3E GFP cell survival, at 1 µM;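 also: cells exposed to compound for 72 h before imaging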

| Compound | normalised cell number |
| --- | --- |
| COC(=O)C[C@H]1C(C)(C)C(=O)[C@@H]2CC3=C4CC(=O)O[C@@H](c5ccoc5)[C@]4(C)CCC3C1(C)C2=O (some centres undefined) | 0.78 |
| COC(=O)CC1C(C)(C)C(OC(C)=O)[C@@H]2[C@@H](OC(C)=O)[C@]34O[C@@]2(O)C1(C)C3CC[C@]1(C)C4=CC(=O)O[C@H]1c1ccoc1 (some centres undefined) | 0.89 |
| COC1O[C@@H]2O[C@]3(C)CC[C@H]4[C@H](C)CC[C@@H]([C@H]1C)[C@@]24OO3 (some centres undefined) | 0.82 |
| C[C@@H]1O[C@@H](O[C@H]2[C@@H](Oc3cc(O)c4c(c3)O[C@H](c3ccc(O)cc3)CC4=O)O[C@H](CO)[C@@H](O)[C@@H]2O)[C@H](O)[C@H](O)[C@H]1O | 0.94 |
| CC1=C2[C@](C)(C=CC1=O)C[C@H](O)[C@H]1[C@H](C)C(=O)O[C@]21C | 1.09 |
| C=CC(C)(C)c1ccc2[nH]c3c(c2c1)C[C@@H]1CC[C@@]2(O)C4=CC(=O)[C@@H]5O[C@@]4(CC[C@]2(C)[C@@]31C)OC5(C)C | 0.97 |
| O=C(Cc1ccccc1)NCC1O[C@@H](OC2C(NC(=O)Cc3ccccc3)C[C@@H](NC(=O)Cc3ccccc3)[C@H](OC3OC(COS(=O)(=O)O)[C@@H](OS(=O)(=O)O)[C@H](NC(=O)Cc4ccccc4)[C@H]3OS(=O)(=O)O)[C@H]2OS(=O)(=O)O)[C@H](OS(=O)(=O)O)[C@@H](OS(=O)(=O)O)C1OS(=O)(=O)O (some centres undefined) | 0.9 |
| COC1=N[C@@](OC)(C(C)C)C(=O)N[C@@]1(O)[C@H](O)c1ccccc1 | 1.21 |
| Nc1nc2c(c(=O)[nH]1)NC(CNc1ccc(C(=O)NC(CCC(=O)O)C(=O)O)cc1)=CN2 (centres undefined) | 1.19 |
| CO[C@H]1/C=C/C[C@@H](C)OC(=O)c2c(O)cc(O)cc2CC(=O)CCC1 | 0.98 |
| CCCC1=CC(=O)[C@H](O)[C@H]1O | 1.02 |
| COC(=O)/C(=C1\OC(=O)C(c2ccccc2)=C1O)c1ccccc1 | 1.05 |
| CC(C)CCCC(C)C1CCC2C3CC[C@H]4C[C@@H](O)CC[C@]4(C)C3CC[C@]12C (some centres undefined) | 1.04 |
| C#C[C@]1(O)CCC2C3CCC4=CC(=O)CC[C@@H]4C3CCC21CC (some centres undefined) | 1.07 |
| CC1COc2c(N)c(F)cc3c(=O)c(C(=O)O)cn1c23 (centres undefined) | 1.07 |
| CO[C@H]1C[C@H](O[C@H]2[C@H](C)[C@@H](O[C@@H]3O[C@H](C)C[C@H](N(C)C)[C@H]3O)[C@@H](C)C[C@]3(CO3)C(=O)[C@H](C)[C@@H](O)[C@@H](C)[C@@H](C)OC(=O)[C@@H]2C)O[C@@H](C)[C@@H]1O | 1.06 |
| CC(C)=CCC/C(C)=C\CC1=C(C)C(=O)c2ccccc2C1=O | 1.11 |

| Compound | normalised cell number |
| --- | --- |
| CO/N=C1/C[C@]2(C[C@@H]3C[C@@H](C/C=C(\C)C[C@@H](C)/C=C/C=C4\COC5[C@H](O)C(C)=C[C@@H](C(=O)O3)[C@]45O)O2)O[C@H](/C(C)=C/C(C)C)[C@H]1C (some centres undefined) | 1 |
| Cc1ccc(S[C@H]2OC(COCc3ccccc3)C(OC(=O)CCC(=O)O)[C@@H]3OC(=O)N[C@H]23)cc1 (some centres undefined) | 1.11 |
| C#C[C@H](O)COc1ccc(C(=O)O)cc1 | 0.57 |
| CC1=CO[C@]2(C1=O)[C@H]1C(=O)O[C@]3(C[C@@H]2C)C(C)=CC(=O)O[C@]13O | 1.16 |
| COc1c(F)c(F)cc2c(=O)c(C(=O)NO)cn(C3CC3)c12 | 0.97 |
| Nc1nc(Cl)nc2c1ncn2C1O[C@H](CO)[C@@H](O)[C@@H]1F (some centres undefined) | 0.22 |
| CC(C)CCCC(C)C1CCC2C3CC[C@H]4CCCC[C@]4(C)C3CC[C@]12C (some centres undefined) | 1.1 |
| O=C(O)CCc1ccccc1O | 1.1 |
| CC(CC(=O)N1C(=O)OC[C@H]1c1ccccc1)N1CCSC1=S (some centres undefined) | 1.15 |
| CC(=O)OCC1=C[C@]2(O)CC3=C(CC24O[C@@H]4C1=O)[C@@]1(C)CCCC(C)(C)[C@@H]1CC3 (some centres undefined) | 0.93 |
| COC(=O)NC1[C@@H](O)C(O)C(CO)O[C@H]1Sc1ccccc1 (some centres undefined) | 1.06 |
| CC(CCC(=O)O)[C@H]1CCC2C3CC[C@@H]4CCCC[C@]4(C)C3CC[C@@]21C (some centres undefined) | 1.12 |
| COc1cc2c(cc1OC)C1C(=O)c3c(O)cc4c(c3OC1CO2)C=CC(C)(C)O4 (centres undefined) | 0.94 |
| Clc1ccc(Br)cc1OCC1CCCNC1 (centres undefined) | 1.28 |
| C=CC(C)(C)c1cc(O)ccc1OC1OC(CO)C(O)C(O)C1O (centres undefined) | 0.93 |
| CC1(C)C[C@@H]2C(=O)CC[C@@H]3O[C@]3(C)CC[C@H]21 | 0.93 |
| COC(=O)C1O[C@H](Sc2ccccc2)[C@@H](OC(=O)c2ccccc2)[C@@H](OC(=O)c2ccccc2)C1O (some centres undefined) | 1.05 |
